Records with an inconclusive call do not appear. Activity calls are given as the source filed them. Unless noted, calls come from the whole dose curve; as a rule, active = well fitted curve in the direction sought with a large enough effect; inconclusive = small, poorly fitted or top-dose-only effect, or another doubt; inactive = no such curve, though single readings can be large; an effect the other way counts as inactive or inconclusive.
Tests used:
[1] = OV-KATE Cancer Cell Toxicity qHTS against the NCATS CANVASS Library (AID 1347345)
Method in brief: (§1)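 Cells were seeded at 1000 per well, allowed 4 h at 37 degrees C/5% CO2, then pin-treated with an 11-point compound series. After 72 h, viability was read as CellTiter-Glo luminescence following 15min at room temperature.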

[2] = HPAF-II Cancer Cell Toxicity qHTS against the NCATS CANVASS Library (AID 1347346)
Method in brief: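 Using 1000 HPAF-II cells per well, we titrated compounds over 11 concentrations for 72 h at 37 degrees C/5% CO2, with bortezomib as control. Cell survival was quantified by CellTiter-Glo luminescence.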

[3] = UWB1.289 Cancer Cell Toxicity qHTS against the NCATS CANVASS Library (AID 1347347)
Method in brief: as §1

[4] = Panc-1005 Cancer Cell Toxicity qHTS against the NCATS CANVASS Library (AID 1347349)
Method in brief: as §1

[5] = U-118MG Cancer Cell Toxicity qHTS against the NCATS CANVASS Library (AID 1347351)
Method in brief: as §1

[6] = COV-362 Cancer Cell Toxicity qHTS against the NCATS CANVASS Library (AID 1347352)
Method in brief: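 Using an ATP-based luminescent reagent after three days of treatment, toxicity is scored across an eleven-concentration range in wells holding 1000 cells each.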

[7] = A2780 Cisplatin Sensitive Ovarian Cancer Cell Toxicity qHTS against the NCATS CANVASS Library (AID 1347353)
Method in brief: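 Quantitative HTS format: eleven compound concentrations applied to pre-seeded cells, 72 h incubation at 37 °C, then ATP detection by luminescence.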

[8] = HPAF-II 24hr Apoptosis Induction qHTS against the NCATS CANVASS Library (AID 1347356)
Method in brief: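 Using an 11-point qHTS format, HPAF-II cells in DMEM/10% FBS received compounds for 24 h; doxorubicin titration as control. Caspase-3/7 activity quantified by DEVD-luciferase luminescence.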

[9] = HEK293 18hr Apoptosis Induction qHTS against the NCATS CANVASS Library (AID 1347357)
Method in brief: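 Cells seeded at 500/well in DMEM + 10% FBS. Compounds pinned, 11 concentrations. 18 h, 37 degrees C/5% CO2. Caspase-Glo 3/7 added, 15 min RT dark, luminescence read.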

[10] = HPAF-II 12hr Apoptosis Induction qHTS against the NCATS CANVASS Library (AID 1347358)
Method in brief: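 Twelve-hour compound exposure of HPAF-II cells in DMEM with 10% FBS, then luminescent Caspase-Glo 3/7 detection after 15 min at room temperature; doxorubicin control.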

[11] = HEK293 24hr Apoptosis Induction qHTS against the NCATS CANVASS Library (AID 1347359)
Method in brief: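 HEK293 cells (500/well, DMEM + 10% FBS) were exposed to compounds in an 11-point series for 24 hours at 37 degrees C, then caspase-3/7 activity was read by Caspase-Glo DEVD luciferase luminescence after 15 min.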

[12] = HPAF-II 18hr Apoptosis Induction qHTS against the NCATS CANVASS Library (AID 1347360)
Method in brief: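 Seed HPAF-II cells at 500/well in DMEM + 10% FBS, pin-transfer compounds, incubate 18 hours at 37 degrees C/5% CO2, add Caspase-Glo 3/7 reagent, wait 15 min, read luminescence.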

[13] = HEK293 12hr Apoptosis Induction qHTS against the NCATS CANVASS Library (AID 1347361)
Method in brief: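 Cells are seeded, dosed with an 11-point compound series and incubated 12 hours. Caspase-3/7 activity is detected by luminescent DEVD-substrate reagent after 15 minutes at room temperature.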

[14] = test system: NAD(P)H diaphorase (Clostridium kluyveri); assay: Diaphorse counterscreen qHTS: Assay Interference Panel against the NCATS CANVASS Library (AID 1347362)
Method in brief: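 Clostridium kluyveri diaphorase in PBS with 0.01% Tween-20 was preincubated 15 min at room temperature in the dark with compounds (11-point series). Resorufin fluorescence (ex 525/20, em 598/25) was read 5 min after adding resazurin/NADH.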

[15] = molecular target: Luciferin 4-monooxygenase (Photinus pyralis) (UniProt P08659); assay: Firefly luciferase counterscreen qHTS: Assay Interference Panel against the NCATS CANVASS Library (AID 1347363)
Chain of Luciferin 4-monooxygenase (Photinus pyralis) (P08659 whole entry, looked up): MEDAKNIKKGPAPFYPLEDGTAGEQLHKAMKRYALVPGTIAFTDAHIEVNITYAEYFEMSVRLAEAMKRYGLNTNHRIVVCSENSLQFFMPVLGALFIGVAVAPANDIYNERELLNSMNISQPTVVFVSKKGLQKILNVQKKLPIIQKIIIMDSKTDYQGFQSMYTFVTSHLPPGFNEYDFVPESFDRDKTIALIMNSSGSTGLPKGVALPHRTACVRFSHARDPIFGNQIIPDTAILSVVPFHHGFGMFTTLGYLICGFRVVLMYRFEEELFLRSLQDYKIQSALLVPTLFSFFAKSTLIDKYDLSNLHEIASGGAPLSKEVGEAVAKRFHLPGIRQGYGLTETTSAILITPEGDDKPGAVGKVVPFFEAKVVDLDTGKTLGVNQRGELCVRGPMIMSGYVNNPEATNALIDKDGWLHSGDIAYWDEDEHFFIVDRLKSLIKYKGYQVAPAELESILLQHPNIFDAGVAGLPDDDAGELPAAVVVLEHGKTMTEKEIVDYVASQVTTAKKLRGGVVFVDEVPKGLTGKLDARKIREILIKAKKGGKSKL
Method in brief: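 Purified P. pyralis luciferase was added to compounds (11-point series) preincubated 15 min at room temperature with substrate containing 0.013 mM D-luciferin and 0.013 mM ATP; luminescence was read after 5 min.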

[16] = KB-8-5-11 Cancer Cell Toxicity qHTS against the NCATS CANVASS Library (AID 1347364)
Method in brief: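 Luminescent ATP signal (CellTiter-Glo, 10 min at room temperature) measured cell survival of KB-8-5-11 after 72 hr compound treatment. For confirmation, the cells were also grown with 1uM tariquidar.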

[17] = qHTS for ATAD5 Agonist screened against the NCATS CANVASS Library (AID 1347367)
Method in brief: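 HEK293T-ATAD5 luc reporter; 2000 cells/well; 5hr settle; cpd 11-pt qHTS; 16hr 37C 5% CO2 dark; viability by CellTiter-Fluor (AFC fluorescence); then luciferase luminescence, 30min RT.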

[18] = MCF7 Cancer Cell Toxicity qHTS against the NCATS CANVASS Library (AID 1347369)
Method in brief: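 Cells seeded at 500/well, then compound pinned. Plates incubated 72 hr at 37C, 5% CO2. CellTiterGlo added; luminescence read.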

[19] = qHTS for ATAD5 Antagonist screened against the NCATS CANVASS Library (AID 1347370)
Method in brief: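 HEK293T-ATAD5 luc reporter, 2000 cells/well; 5hr attach; cpd + 10 uM 5-FUrd; 16hr 37C, 5% CO2. Readouts: CellTiter-Fluor fluorescence (1hr), then Amplite luciferase luminescence (30min RT).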

[20] = molecular target: Nuclear receptor subfamily 1 group I member 3 (Homo sapiens) (UniProt Q14994); assay: qHTS for Constitutive Androstane Receptor (CAR) Antagonist screened against the NCATS CANVASS Library (AID 1347372)
Chain of Nuclear receptor subfamily 1 group I member 3 (Homo sapiens) (Q14994 whole entry, looked up): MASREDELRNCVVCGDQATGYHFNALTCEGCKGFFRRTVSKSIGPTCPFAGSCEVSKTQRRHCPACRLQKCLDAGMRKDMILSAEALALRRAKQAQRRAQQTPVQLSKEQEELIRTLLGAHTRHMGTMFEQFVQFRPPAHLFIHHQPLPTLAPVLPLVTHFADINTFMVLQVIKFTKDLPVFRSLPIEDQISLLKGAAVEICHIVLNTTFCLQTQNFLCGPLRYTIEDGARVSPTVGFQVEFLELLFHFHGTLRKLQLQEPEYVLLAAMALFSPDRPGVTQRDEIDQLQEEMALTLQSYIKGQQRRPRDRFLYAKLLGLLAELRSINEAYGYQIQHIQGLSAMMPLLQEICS
Method in brief: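 Cells were seeded and left 4hr to attach, then received compound at 11 concentrations and 50 nM CITCO. Following 24hr incubation, fluorescence viability and luciferase luminescence were read sequentially.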

[21] = molecular target: Nuclear receptor subfamily 1 group I member 3 (Homo sapiens) (UniProt Q14994); assay: qHTS for Constitutive Androstane Receptor (CAR) Agonist screened against the NCATS CANVASS Library (AID 1347373)
Method in brief: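 In an 11-point concentration series, compounds were incubated 24hr with HepG2 cells carrying hCAR and a CYP2B6-2.2kb reporter, with PK11195 at 1.5uM final. A CellTiter-Fluor viability read preceded the ONE-Glo luminescence read.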

[22] = qHTS for Hypoxia signaling pathway (HIF-1) antagonists against the NCATS CANVASS Library (AID 1347374)
Method in brief: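 Beta-lactamase reporter under HRE control in ME-180 cells; CoCl2 stimulus (60 uM solution as added), compounds 11-pt qHTS, 17 h 37C. CCF4 dye 2 h RT, 460/530 nm emission. CellTiter-Glo viability in same wells.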

[23] = 10-beta competent E. coli microbial cell viability qHTS against the NCATS CANVASS Library (AID 1347376)
Method in brief: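 Overnight 37C exposure of 10-beta E. coli (0.2 OD) to an 11-point concentration series; ATP-based luminescence after 20 min room-temperature reagent incubation; daunomycin as control.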

[24] = qHTS for H2AX Agonists against the NCATS CANVASS Library (AID 1347378)
Method in brief: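 CHO-K1, 1000 cells/well, o/n 37C; cpd several conc, 3 hr 37C, 0.76% DMSO; lyse 30 min RT; cryptate anti-pH2AX(S139) + d2 anti-H2AX, 24 hr RT; HTRF 665/620.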

[25] = qHTS for Inflammasome Signaling Inhibitors: IL-1-beta AlphaLISA screen against the NCATS CANVASS Library (AID 1347379)
Method in brief: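 THP-1, 1 hr compound pre-incubation, then LPS 250 ng/mL + ATP 1.25 mM (final); 16 hr total with compound; IL-1B AlphaLISA, ex 680/em 615 nm; 11-point qHTS, up to 57.5 uM final.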

[26] = qHTS for Antimalaria activity screened against the NCATS CANVASS Library (AID 1347380)
Method in brief: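 Measures proliferation or cytotoxicity against Dd2 blood stages in 72 h cultures, 11-point qHTS dosing, with SYBR Green fluorescence as read-out; dihydroartemisinin titration served as control.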

[27] = Inflammasome Signaling qHTS Counterscreen: IL-1-beta AlphaLISA counterscreen against the NCATS CANVASS Library (AID 1347381)
Method in brief: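 Here, no cellular stimulation occurs; compounds in an 11-point series meet 4 pg purified IL-1-beta directly. Bead-based AlphaLISA detection follows (1 h acceptor/antibody, then 30 min donor, dark, room temperature), with excitation at 680 nm.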

[28] = Cytotoxicity qHTS for assessment of Hepg2 cells membrane integrity screened against the NCATS CANVASS Library (AID 1347387)
Method in brief: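 Membrane damage in HepG2 monolayers was estimated from released LDH, measured with CytoTox-ONE (ex 560/em 590 nm), after 5 hr treatment across 0.59 nM - 46 uM final.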

[29] = qHTS for Activators of p53 Stress Response Pathway screened against the NCATS CANVASS Library (AID 1347388)
Method in brief: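 p53RE-bla HCT-116 cells (4000/well) were plated 5 h at 37C, exposed to compounds for 16 h at 37C over an 11-point concentration series, then loaded with CCF4 for 2 h at room temperature; 460/530 nm emission ratio read.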

[30] = qHTS assay for small molecule disruptors of mitochondrial membrane potential screened against the NCATS CANVASS Library (AID 1347389)
Method in brief: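 Cells (HepG2) seeded the day before received compound or DMSO for 1 hr, then Mito-MPS dye for 30 min at 37C; emission at 590 nm over 535 nm gave the polarization signal.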

[31] = Secretion counterscreen for inhibitors of the SERCaMP assay screened against the NCATS CANVASS Library (AID 1347390)
Method in brief: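 SH-SY5Y-GLuc STOP cells; 4 h attach; cpds 0.001 - 77 uM (qHTS, 11 pts), 20 h 37C/5% CO2; coelenterazine in glow buffer; luminescence, 5 s exposure.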

[32] = qHTS for activators of dead-cell proteases activity screened against the NCATS CANVASS Library (AID 1347392)
Method in brief: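 Cytotoxicity in HepG2 cells was assessed by released protease cleaving AAF-aminoluciferin, with luminescence as signal. Exposure lasted 5 h at 37C across an 11-point series.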

[33] = Vero-766 cells viability qHTS against the NCATS CANVASS Library: Counterscreen for Zika virus inhibition assay (AID 1347394)
Method in brief: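 Vero 766, no virus; 1000 cells/well; o/n attach; cpd 11-pt; 72 h, 37C, 5% CO2; CTG luminescence; cell-free media wells = 100% inhibition.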

[34] = qHTS for inhibitors of Wild type Zika virus screened against the NCATS CANVASS Library (AID 1347396)
Method in brief: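 Protection against wild-type Zika cytopathic effect is measured in African green monkey Vero 766 cells exposed to an 11-point compound series. Surviving cells are quantified by CellTiter Glo luminescence after 72 h.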

[35] = Viability qHTS for inhibitors of the SERCaMP assay screened against the NCATS CANVASS Library (AID 1347400)
Method in brief: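 Measures loss of viability in SERCaMP reporter SH-SY5Y cells treated for 48 h with compounds; luminescent ATP detection by CellTiter-Glo.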

[36] = Redox Reaction Profiling qHTS: Assay Interference Panel against the NCATS CANVASS Library (AID 1347401)
Method in brief: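 Quantitative HTS over an 11-point series was run in HEPES pH 7.3 with 50 mM NaCl, 200 uM DTT and 5 uM resazurin. Initial and 15-min resorufin fluorescence readings were taken.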

[37] = qHTS for inhibitors of Rabies Virus screened against the NCATS CANVASS Library (AID 1347402; calls by dose curve)

Measured: Potency

CC[C@@H]1CN2CC[C@@]3(O)C(=Nc4cccc(OC)c43)[C@@H]2C[C@@H]1/C(=C\OC)C(=O)OC
active: [26] 14.9 µM
inactive: all other assays above
